Inconclusive results are not listed. A number with no mark means an inactive call. Calls come from the whole dose curve; as a rule, active = well fitted inhibition curve with a large enough effect; inconclusive = small, poorly fitted or top-dose-only effect; inactive = flat fitted curve, though single readings scatter.
test system: AS120; assay: qHTS profiling for inhibitors of Plasmodium falciparum proliferation (AID 504749);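 note: 0% = DMSO vehicle and full inhibition = artemisinin control; nearly all actives have a fitted effect of over 60% in size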; details: P. falciparum in erythrocytes, SYBR Green DNA, 72 h; series mostly up to 28.7 µM; activity, negative = inhibition: at the top concentration
Procedure, shortened: (§1)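 P. falciparum-infected erythrocytes (0.3% parasitemia, 2.5% hematocrit final) were exposed to compounds for 72 h at 37 C in 5% CO2, then lysed with SYBR Green buffer overnight at room temperature; parasite DNA fluorescence was normalized to artemisinin and DMSO controls.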

| Compound | activity, negative = inhibition |
| --- | --- |
| CC(C)C[C@@H](N)C(=O)O | 0.29% |
| COc1ccc(O)cc1 | 11.2% |
| COc1ccccc1OC(=O)Oc1ccccc1OC | -3.25% |
| CCCNC(C)(C)COC(=O)c1ccccc1 | 0.489% |
| Cc1cccc(C)c1NC(=O)CC12CCCN1CCC2 | -6.94% |
| C[C@@H]1O[C@@H](OC[C@H]2O[C@@H](Oc3c(-c4ccc(O)c(O)c4)oc4cc(O)cc(O)c4c3=O)[C@H](O)[C@@H](O)[C@@H]2O)[C@H](O)[C@H](O)[C@H]1O | 5.56% |
| COC(=O)c1cccnc1 | 3.89% |
| CC(C(=O)O)c1ccc2c(c1)Cc1cccnc1O2 (configuration not stated) | 1.13% |
| CCS(=O)(=O)CCn1c([N+](=O)[O-])cnc1C | -7.65% [at 12.8 µM] |
| CCOc1ccc(C(=O)OCCN(CC)CC)cc1 | 13.6% |
| CC(C)c1cc2c(cc1S(=O)(=O)O)[C@@]1(C)CCC[C@@](C)(C(=O)O)[C@@H]1CC2 | 1.55% |
| CCN(CC)CC1CCCCN1CC(=O)N1c2ccccc2C(=O)Nc2cccnc21 (configuration not stated) | 7.7% |
| Cc1cc(=O)[nH]c(=S)[nH]1 | 11.1% |
| CCOc1cc(NC(C)=O)ccc1C(=O)OC | 10.2% |
| CCCCCCCCCCCCCCCCN | 4.2% |
| NNC(=O)CP(=O)(c1ccccc1)c1ccccc1 | -0.511% |
| CCCCCC(N)=O | 9.6% |
| O[C@@H]1CO[C@H]2[C@@H]1OC[C@@H]2O | 2.99% |

| Compound | activity, negative = inhibition |
| --- | --- |
| CCCCCCCCCCCCCCCCCCO | 1.1% |
| NNc1nnc(NN)c2ccccc12 | 11.4% |
| CN/C(=C\[N+](=O)[O-])NCCSCc1csc(CN(C)C)n1 | -1.57% [at 12.8 µM] |
| CC(=O)OCC(COC(C)=O)OC(C)=O | 7.22% |
| O=C(O)c1ccccc1C(=O)Nc1ccc(S(=O)(=O)Nc2nccs2)cc1 | 11.9% |
| O=C(NCN1CCOCC1)c1cnccn1 | -1.28% |
| COc1ccc(C(=O)N2CCN(CC(=O)N3CCOCC3)CC2)cc1 | 8.75% |
| COC(=O)c1ccc(O)cc1 | 10% |
| O=c1[nH]c(=O)c2ccccc2o1 | 2.98% |
| NC(=O)CC[C@@H](N)C(=O)O | 10.6% |
| O=C(O)Cc1cn(-c2ccccc2)nc1-c1ccc(Cl)cc1 | 5.52% |
| Cc1c(Cn2ccnc2)c2ccccc2n1CCC(=O)O | -5.16% |
| O=c1[nH]cnc2nc[nH]c12 | 2.58% |
| CCN(CC)S(=O)(=O)c1ccc(C(=O)O)cc1 | 6.55% |
| N[C@@H](Cc1ccc(O)cc1)C(=O)O | 10.1% |
| NS(=O)(=O)c1ccc(NC(=O)CCC(=O)O)cc1 | 11.4% |
| CNCc1ccccc1 | 9.3% |
| O=C(OOC(=O)c1ccccc1)c1ccccc1 | 5.47% |

test system: ATS189; assay: as above; details: P. falciparum in erythrocytes, SYBR Green DNA, 72 h; series mostly up to 28.7 µM; activity, negative = inhibition: at the top concentration
Procedure, shortened: as §1

| Compound | activity, negative = inhibition |
| --- | --- |
| CC(C)C[C@@H](N)C(=O)O | 14.9% |
| COc1ccc(O)cc1 | 0.488% |
| COc1ccccc1OC(=O)Oc1ccccc1OC | 1.34% |
| CCCNC(C)(C)COC(=O)c1ccccc1 | -2.16% |
| Cc1cccc(C)c1NC(=O)CC12CCCN1CCC2 | 2.8% |
| C[C@@H]1O[C@@H](OC[C@H]2O[C@@H](Oc3c(-c4ccc(O)c(O)c4)oc4cc(O)cc(O)c4c3=O)[C@H](O)[C@@H](O)[C@@H]2O)[C@H](O)[C@H](O)[C@H]1O | -13.2% |
| COC(=O)c1cccnc1 | 3.5% |
| CC(C(=O)O)c1ccc2c(c1)Cc1cccnc1O2 (configuration not stated) | 6.19% |
| CCS(=O)(=O)CCn1c([N+](=O)[O-])cnc1C | 7.63% [at 12.8 µM] |
| CCOc1ccc(C(=O)OCCN(CC)CC)cc1 | 7.26% |
| CC(C)c1cc2c(cc1S(=O)(=O)O)[C@@]1(C)CCC[C@@](C)(C(=O)O)[C@@H]1CC2 | 12.8% |
| CCN(CC)CC1CCCCN1CC(=O)N1c2ccccc2C(=O)Nc2cccnc21 (configuration not stated) | 8.61% |
| Cc1cc(=O)[nH]c(=S)[nH]1 | 11.9% |
| CCOc1cc(NC(C)=O)ccc1C(=O)OC | 13.4% |
| CCCCCCCCCCCCCCCCN | 14.7% |
| NNC(=O)CP(=O)(c1ccccc1)c1ccccc1 | 13.4% |
| CCCCCC(N)=O | 0.76% |
| O[C@@H]1CO[C@H]2[C@@H]1OC[C@@H]2O | 12% |

| Compound | activity, negative = inhibition |
| --- | --- |
| CCCCCCCCCCCCCCCCCCO | 2.78% |
| NNc1nnc(NN)c2ccccc12 | 11.2% |
| CN/C(=C\[N+](=O)[O-])NCCSCc1csc(CN(C)C)n1 | 9.06% [at 12.8 µM] |
| CC(=O)OCC(COC(C)=O)OC(C)=O | 8.26% |
| O=C(O)c1ccccc1C(=O)Nc1ccc(S(=O)(=O)Nc2nccs2)cc1 | 12.5% |
| O=C(NCN1CCOCC1)c1cnccn1 | 5.44% |
| COc1ccc(C(=O)N2CCN(CC(=O)N3CCOCC3)CC2)cc1 | 2.68% |
| COC(=O)c1ccc(O)cc1 | 3.46% |
| O=c1[nH]c(=O)c2ccccc2o1 | 12.7% |
| NC(=O)CC[C@@H](N)C(=O)O | 10.3% |
| O=C(O)Cc1cn(-c2ccccc2)nc1-c1ccc(Cl)cc1 | 4.62% |
| Cc1c(Cn2ccnc2)c2ccccc2n1CCC(=O)O | 8% |
| O=c1[nH]cnc2nc[nH]c12 | 10.9% |
| CCN(CC)S(=O)(=O)c1ccc(C(=O)O)cc1 | 17.9% |
| N[C@@H](Cc1ccc(O)cc1)C(=O)O | 9.56% |
| NS(=O)(=O)c1ccc(NC(=O)CCC(=O)O)cc1 | 10.9% |
| CNCc1ccccc1 | 4.57% |
| O=C(OOC(=O)c1ccccc1)c1ccccc1 | 2.82% |

From PubChem BioAssay (NCATS)
